# Measurements: PubChem BioAssay (EPA / NIEHS)
# The source made the active and inactive calls. Rule for the calls: active = hit-call score of the fitted dose curve at least 0.9, where 1 is the maximum; inconclusive = response in the unintended direction; inactive = score below 0.9.
# System: DIO2 (gene 1734)
# Assay: CCTE_GLTED_hDIO2: CCTE's human Deiodinase 2 (DIO2) Inhibition Assay, Great Lakes Toxicology and Ecology Division (GLTED) Lab (AID 2284050)
# Procedure: CCTE_GLTED_hDIO2 is a cell-free, single-readout assay designed to test the inhibitory activity of chemicals toward human iodothyronine Deiodinase type 2 (DIO2) enzyme. Enzyme is incubated in presence of test chemical for 3 hours during which uninhibited enzyme liberates free iodide from substrate. Free iodide is measured in a second step using the Sandell-Kolthoff method.CCTE_GLTED_hDIO2 is the assay component measured from the CCTE_GLTED_hDIO2 assay. It is designed to make measurements of enzyme activity, a form of enzyme reporter, as detected with absorbance signals by spectrophotometry.Data from the assay component CCTE_GLTED_hDIO2 was analyzed into 1 assay endpoint. This assay endpoint, CCTE_GLTED_hDIO2, was analyzed in the positive analysis fitting direction relative to DMSO as the negative control and baseline of activity. Using a type of enzyme reporter, loss-of-signal activity can be used to understand changes in the enzymatic activity as they relate to the gene DIO2. Furthermore, this assay endpoint can be referred to as a primary readout, because the performed assay has only produced 1 assay endpoint. To generalize the intended target to other relatable targets, this assay endpoint is annotated to the 'deiodinase' intended target family, where the subfamily is 'deiodinase Type 2'.
# Human deiodinase type 2 (hDIO2) assay, developed at Great Lakes Toxicology and Ecology Division (GLTED) within the EPA's Center for Computational Toxicology and Exposure (CCTE), is designed to test the chemicals' ability to inhibit DIO2. Assay is based on iodide release measured by the Sandell-Kolthoff method and is run in 96-well plate format with assay plates run in triplicate (n=3). The method used for the deiodinase assay was largely based on Renko et al. (2012, 2015). These works describe the utilization of the SK reaction to measure deiodinase-liberated iodide in a 96-well-plate format. The SK reaction is based on the reduction of the yellow-colored cerium IV to the non-colored cerium III by arsenic, with the rate of this reaction increased in the presence of iodide in a concentration-dependent manner (Sandell and Kolthoff, 1937). Iodinated test chemicals can interfere as competitive inhibitors, or if the stock chemical has contaminating free-iodide present. Other chemicals, e.g.: nitrite, iron, and thiocyanate can interfere with the Sandell-Kolthoff reaction (see Sandell and Kolthoff, 1937).
Structure (SMILES),AC50,outcome
NCc1cccc(C2CCN(C(=O)c3ccc(C#Cc4ccccc4F)o3)CC2)c1,30.6 µM (active),–
CCN(CC)C(=O)c1cc(S(=O)(=O)Cc2ccccc2)c(N2CCC(c3ccccc3)CC2)cc1N(CC)CCN(C)C,37 µM (active),–
CC(C)(c1cc(Br)c(O)c(Br)c1)c1cc(Br)c(O)c(Br)c1,48.6 µM (active),–
CCOC(=O)O[C@H](C)OC(=O)c1ccc2c(c1)cc(C(=O)NC1CCN(C(C)C)CC1)n2Cc1cc(-c2ccc(Cl)s2)on1,45.2 µM (active),–
CN(C[C@@H](CC[N+]12CCC(C3CCCCC3)(CC1)CC2)c1ccc(Cl)c(Cl)c1)C(=O)c1cc(C(F)(F)F)cc(C(F)(F)F)c1,37.8 µM (active),–
NC(=O)c1nc(-c2cccc(-c3cc(F)ccc3OCC(F)(F)C(F)(F)F)c2)n[nH]1,100 µM (active),–
O=CCCCC=O,91.3 µM (active),–
CCCCCCCCCCCC[N+](C)(C)C,96.4 µM (active),–
CN(C)C(=O)C1(N2CCCCC2)CCN(CC[C@@]2(c3ccc(Cl)c(Cl)c3)CN(C(=O)c3ccccc3)CCO2)CC1,73.9 µM (active),–
CCCCCCCCOC(=O)c1cc(O)c(O)c(O)c1,143 µM (active),–
CN1C(=O)N(c2ccccc2Br)Cc2cnc(Nc3ccc4c(c3)OCC(CO)O4)nc21 (stereo unspecified),–,inactive
CC(C)(C)c1cc(/C=C2\SC(N)=NC2=O)cc(C(C)(C)C)c1O,30.3 µM (active),–
CC(C)(C)c1csc(-c2cc3cc(OCc4ccccc4CC(=O)O)ccc3o2)n1,120 µM (active),–
CN(C)c1ccc(C(=C2C=CC(=[N+](C)C)C=C2)c2ccc(N(C)C)cc2)cc1,134 µM (active),–
CCCCCCCCCCCCO,–,inactive
OC12N=C(c3ccccc3)SC1Cc1cc(Cl)ccc12 (stereo unspecified),72.5 µM (active),–
